# Pf apPOL block: Pf-apPOL DNA polymerase inhibition; Recombinant Pf-apPOL, molecular beacon fluorescence, 1.5 h; inhibition, % at 10 µM; 210,000 compounds, 0.25% hits
# mHTT-CaM PPI inh: inhibitors of human mutant huntingtin-calmodulin interaction. P42858. AlphaScreen His-mHTT/GST-CaM binding, luminescence. inhibition, % at 15 µM. 190,000 compounds, 3.6% hits. AID 1671202;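 note: 0% = both proteins with DMSO and 100% = one protein alone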
# * marks the source's active call; other numbers are inactive results; / = no result shown; ! = a repeat was not active. Rows were chosen to be rich in hits. Some 3.5% of all compounds tested hit in one or more screens of this group. Cut-off read from the data, not from the text of the source: active = inhibition above about 50%; inactive = the rest.
SMILES,Pf apPOL block,mHTT-CaM PPI inh
O=c1cc(-c2ccc(O)cc2)oc2cc(O)cc(O)c12,6,/
CCc1ccc(C2N3CC4(CC)CN2CC(CC)(C3)C4O)cc1 (stereo unspecified),0,4
COc1ccccc1NC(=O)c1csc(-c2ccc(C)n2C)n1,-2,7
CCN1c2cc(C)ccc2-n2cccc2C12CCN(C(=O)NCC(=O)OC)CC2,-2,76*
COc1ccccc1N1C(=N)S/C(=C\c2ccc(Br)c([N+](=O)[O-])c2)C1=O,-8,57*
O=C1OC(c2ccccc2Cl)=N/C1=C\c1ccccc1,3,51*
Cc1ccc(N2C(=O)C3C4C=CC(C5CC45)C3C2=O)cc1[N+](=O)[O-] (stereo unspecified),26,1
Cc1ccccc1NC(=O)O[C@H]1CCC12CCC(c1ccccc1)CC2 (stereo partly specified),-4,-79
CCC(C)NC(=O)CSc1nc2n[nH]c(C)c2c(=N)n1-c1ccc(C)cc1 (stereo unspecified),2,54*
O=C1N(CC(=O)N2CCCc3ccccc32)CCN1c1ccc(F)c(F)c1,-2,-6
CCn1cnc2sc(C(=O)Nc3ccccn3)c(C)c2c1=O,-10,0
Cc1ccc(NC(=O)Nc2c[nH]c3ccccc23)cc1F,-6,5
COc1cc(C=Nc2ccc(C)cc2O)ccc1O,-4,77*
O=C1C(=Cc2cccc(F)c2)Oc2c1ccc(O)c2CN1CCCCC1,-17,23
FC(F)(F)COc1nc(Cl)nc(Nc2ccccc2)n1,-4,86*
COc1ccc(NC(=O)CSc2ncccn2)cc1,2,-2
O=C1CCCC2=C1C(c1ccccc1)C1C(=O)c3ccccc3C1=N2 (stereo unspecified),4,37
CC(C)C(=O)Nc1c(-c2cc(F)ccc2F)nc2ccccn12,2,7
CC(=O)Nc1ccc(Nc2nc(-c3ccccc3)cs2)cc1,-2,44
CCOc1ccccc1CNC(=O)c1ccn2c(-c3cc(F)cc(F)c3)nnc2c1,-2,2
CC(C)n1cc(C2=CCN(C(=O)Nc3ccc(Cl)cc3)CC2)c2cccnc21,-7,19
CC(=C\c1ccc2c(c1)OCO2)/C=C1/N=C(c2ccc(Cl)cc2)OC1=O,-5,6
CC(Oc1ccc(Cl)cc1Cl)C(=O)Nc1ncccn1 (stereo unspecified),-2,-5
O=C(O)CSCC(=O)Nc1ccccc1N1CCOCC1,-4,/
CC(=O)Nc1ccc(C2C(C#N)=C(N)Oc3cc(N(C)C)ccc32)cc1 (stereo unspecified),-3,15
SMILES,Pf apPOL block,mHTT-CaM PPI inh
N#CC(=Cc1ccc(C#Cc2ccccc2)s1)C(=O)c1cccs1,-254,/
CC(=O)Nc1ccccc1/C=C/c1ccc2c(C)cc(C)c(O)c2n1,-5,4
Cc1ccc(-c2csc(Nc3ccc(F)cc3)n2)cc1,-2,35
COc1ccc(OC)c(NC(=O)c2c(N)sc3c2CCC3)c1,-10,41
CS(=O)(=O)N1CCC(CNC(=O)c2cc(-c3ccccc3)on2)CC1,-6,-12
Cc1ccc(CN(Cc2cccnc2)C(=O)Nc2ccc(Cl)c(Cl)c2)cc1,-15,81*
COc1cccc(N=Cc2ccc(O)c3c2OC(N)=C(C#N)C3c2ccccc2[N+](=O)[O-])c1 (stereo unspecified),-4,95*
Cc1ccc(S(=O)(=O)N(C)c2ccc(N)cc2)cc1,24,6
Nc1c(Br)cc(Br)c2nsnc12,-1,-6
O=C(Nc1cccc(Cl)c1)c1cc(S(=O)(=O)NCCc2ccc(Cl)cc2)ccc1F,-8,80*
CCCCC[C@H](C)N1C[C@@H](COCc2ccccc2)Oc2cc(N3CCC[C@H]3CO)ccc2S1(=O)=O,-3,14
COc1ccc(C(=O)c2ccc(N3CCN(C)CC3)c([N+](=O)[O-])c2)cc1,-10,17
O=C(Nc1ccc(N2CCOCC2)c(Cl)c1)c1ncn[nH]1,2,82*
O=C(Cc1nc(-c2cccnc2)n[nH]1)Nc1ccc(F)c(F)c1,-1,2
COc1ccc(Br)cc1CN1CCC(N2CCCCCC2)CC1,0,2
N#CCn1cc(/C=C2\C(=O)NC(=O)N(c3ccc4c(c3)OCO4)C2=O)c2ccccc21,-2,35
CCN1CCN(c2ncc3c(n2)CCN(Cc2ccc(Cl)c(F)c2)C3)CC1,1,63*
O=C(CSc1nnc(COc2ccccc2)n1-c1ccccc1)NC1CCCCC1,-9,6
C=CCn1c(NC(=O)c2ccccc2)nc2ccccc21,1,54*
O=C(c1ccc(Cl)cc1)N1CCN(c2ccc(Cl)cc2[N+](=O)[O-])CC1,-2,40
O=C(c1ccc(S(=O)(=O)N2CCCCC2)cc1)N1CCCCC1,-8,-7
CCNCCNC(=O)c1c(O)c2cc(F)cc3c2n(c1=O)C(C)CC3 (stereo unspecified),-66,98*
CC(C)C1C(=O)N(Cc2cn(CCC3OCCCO3)nn2)CCS(=O)(=O)N1Cc1ccc(-c2ccc(Cl)c(Cl)c2)cc1 (stereo unspecified),-6,74*
N#CCSc1nc(-c2ccccc2)c(-c2ccccc2)o1,92*!,-26
O=C1Nc2ccc(F)cc2C1=O,0,/
SMILES,Pf apPOL block,mHTT-CaM PPI inh
O=C(Nc1nc(C(=O)NCCn2nc(-c3ccco3)ccc2=O)co1)c1ccccc1,26,40
CCN(C)C(=O)C1CCN(c2cccc(C)c2C)C1=O (stereo unspecified),1,-1
COc1ccccc1NS(=O)(=O)c1ccc2[nH]c3c(c2c1)CCCC3,-1,81*
O=c1[nH]n2cc(-n3cc([N+](=O)[O-])cn3)cnc2c1[N+](=O)[O-],/,10
COc1cc(C(O)C[N+](=O)[O-])ccc1OCc1ccccc1 (stereo unspecified),-3,9
O=c1[nH]c(-c2ccc3c(c2)OCO3)cn1-c1ccccc1,0,7
CCNC(=O)Cc1nnc(-c2cccc(F)c2)o1,0,-8
Cc1nnc2cc(N3CCN(Cc4ccc(C(F)(F)F)cc4)CC3)cnn12,4,67*
COc1cc(C2Oc3c(OC)cccc3C3CC(c4ccco4)=NN32)cc(OC)c1OC (stereo unspecified),-14,38
CCCCOc1ccc(NC(=O)CSc2cccc3cccnc23)cc1,1,8
COc1cccc(NC(=O)C(=O)NCCc2ccccc2)c1,0,-18
CCOCCCNC(=O)CN1C(=O)/C(=C/c2ccccc2C)Sc2ccccc21,74*,15
CCOc1ccc(C(=O)N2CCN=C2N2CCN(c3cccc(Cl)c3)CC2)cc1,0,100*
COc1ccc(OC)c(NC(=O)N2CC(C)Oc3ccc(C)cc32)c1 (stereo unspecified),-16,62*
CN(C)c1ccc(CN2CCc3nc(N4CCN(c5ncccn5)CC4)ncc3C2)cc1,-3,100*
CCN1CCN(CCN2C(=O)CCC2(C)C(=O)NC2CCCC2)CC1 (stereo unspecified),-2,-9
COc1ccc(C2C=C(c3ccc(Br)s3)Nc3ncnn32)cc1OC (stereo unspecified),-6,57*

# Screening results deposited in PubChem by University of Kansas High Throughput Screening Laboratory.
